NALP1 inh: NALP1 inhibition | inhibition, % at 10 µM | AID 2071 | 280,000 compounds, 0.61% hits | S. cerevisiae NALP1/ASC/caspase-1 growth, X-gal OD620, 72 h; in the data active = inhibition mostly above about 24%, no sharp cut-off; inactive = mostly below about 32%
TIM10 inh: growth inhibitors of TIM10 yeast strain; S. cerevisiae TIM10 strain growth, BacTiter-Glo luminescence, 24 h; inhibition, % at 10 µM; 330,000 compounds, 1.4% hits;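 active = inhibition of 40% or more at the single tested concentration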;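 note: wild-type TIM10 isogenic control strain grown at permissive 25 °C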
tim23-1 inh: inhibits growth of tim23-1 mutant yeast | 330,000 compounds, 1.3% hits | S. cerevisiae tim23-1 growth, BacTiter-Glo luminescence, 24 h | inhibition, % at 20 µM | AID 463212;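 active = growth inhibition of the mutant yeast at or above 50%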;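 note: temperature-sensitive mutant grown at 25 °C; plate controls were DMSO-treated mutant yeast for no effect and medium wells lacking yeast for full effect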
NLRP3 yeast inh: blocks the NALP3 inflammasome reconstituted in yeast; Yeast reconstituted NLRP3/ASC/caspase-1, beta-gal luminescence, 24 h; 330,000 compounds, 0.39% hits; inhibition, % at 10 µM;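 active = inhibition of 50% or more; inactive = inhibition below 50%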;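 note: plate controls were induced DMSO wells for no effect and uninduced yeast grown without galactose for full effect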
tim10-1 inh: growth inhibitors of tim10-1 mutant yeast. S. cerevisiae tim10-1 ts strain growth, BacTiter-Glo, 24 h. inhibition, % at 20 µM. 330,000 compounds, 2.2% hits. AID 463190;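 active = inhibition of at least 40%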;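 note: mutant grown at 25 °C; 0% = DMSO wells with yeast and 100% = wells holding no yeast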
tim10-1 conf: tim10-1 yeast growth inhibition, confirmed; shares compounds with tim10-1 inh; S. cerevisiae tim10-1 ts strain growth, BacTiter-Glo, 24 h; inhibition, % at 20 µM; 7,400 compounds, 56% hits; AID 463213;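 active = inhibition of yeast growth at or above a set limit in either of two repeat tests at 20 µM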;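 note: tim10-1 mutant grown at permissive 25 °C to find synthetic lethal compounds; 0% = DMSO yeast wells and 100% = medium wells without yeast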
tim10 confirm: confirmation of TIM10 yeast growth inhibitors | 4,600 compounds, 63% hits | shares compounds with TIM10 inh | inhibition, % at 10 µM | S. cerevisiae tim10 strain growth, BacTiter-Glo luminescence, 24 h;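 active = inhibition of yeast growth at or above a set limit in either of two replicates at 10 µM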;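 note: this counterscreen used the strain with wild-type TIM10; 0% = yeast with DMSO and 100% = medium wells lacking yeast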
tim23-1 conf: tim23-1 yeast growth inhibition, confirmed. 4,400 compounds, 83% hits. S. cerevisiae tim23-1 growth, BacTiter-Glo luminescence, 24 h. shares compounds with tim23-1 inh. inhibition, % at 20 µM. AID 463218;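 active = inhibition above about 39% in either of two replicate wells at 20 µM, limit read from the data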;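 note: temperature-sensitive tim23-1 mutant grown at 25 °C; 0% = DMSO wells with yeast and 100% = medium wells without yeast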
The depositor's hits bear a star; . = no result shown. Hits are enriched below; roughly 4% of the tested compounds scored in any of these assays.

SMILES | NALP1 inh | TIM10 inh | tim23-1 inh | NLRP3 yeast inh | tim10-1 inh | tim10-1 conf | tim10 confirm | tim23-1 conf
Cc1c(C(=O)N2CCN(c3ccccc3F)CC2)sc2nc(-c3ccccc3)cn12 | 11 | 54* | 53* | 31 | 54* | 54* | 51* | 75*
COc1ccccc1NC(=S)NC(=O)/C=C/c1ccco1 | 29 | 19 | 20 | 16 | 32 | . | . | .
CC(=O)N1CCN=C1SCc1cccc(C)c1 | 16 | 7 | -1 | 14 | 8 | . | . | .
Cc1ccc2c(c1)c1ccc3c(c1n2C)C(=O)C=CC3=O | . | 63* | 73* | 37 | 63* | 56* | 94* | 42*
Cc1ccc(/C(N)=N/OC(=O)CCc2ccccc2)cc1 | 2 | 55* | 75* | 18 | 46* | 49* | 60* | 61*
N/C(=N\OC(=O)C1CCCCC1)c1cccc(Br)c1 | 3 | 74* | 75* | 11 | 67* | 62* | 58* | 81*
Cc1cc(=O)oc2c(C(=O)/C=C\c3cccs3)c(O)ccc12 | 24 | 56* | 73* | 14 | 54* | 79* | 64* | 66*
COc1ccccc1C(=O)Nc1nnc(S(=O)(=O)N2CCCCCC2)s1 | 16 | 6 | 34 | 4 | 16 | . | . | .
O=C1c2ccccc2NC(c2ccc(-c3ccc(Br)cc3)o2)N1O (stereo not given) | 6 | 44* | 62* | 9 | 46* | 28 | 52* | 65*
CC(C)c1ccccc1NC(=O)CSc1n[nH]c(=O)n1C1CC1 | . | 8 | 21 | 2 | 16 | . | . | .
COCCNC(=S)N1CCN(c2ccc(Cl)cc2)CC1 | -4 | 8 | 5 | 23 | 15 | . | . | .
O=C(Nc1ccc(Oc2cccnc2)cc1)C1CCN(Cc2ccccc2F)CC1 | 27 | -8 | -23 | 18 | -17 | . | . | .
CCC1CCCCN1S(=O)(=O)c1ccc(NC(=O)c2snnc2C)cc1 (stereo not given) | -19 | 8 | 31 | 10 | 37 | . | . | .
O=C(CSc1ccccc1)Nc1ccc2c(c1)OCCO2 | 0 | -9 | 24 | 14 | -10 | . | . | .
COc1ccccc1C(NC(C)=O)c1cc(Cl)c2cccnc2c1O (stereo not given) | 21 | 17 | 36 | 15 | 31 | . | . | .
CCOC(=O)C1CCN(C(=O)c2c(C)oc3c2C(=O)c2ccccc2C3=O)CC1 | 10 | 33 | 51* | 27 | 48* | 34* | . | 59*
O=C(OCCc1cc2ccccc2c(=O)o1)c1ccc2c(c1)OCO2 | . | -11 | 35 | 23 | 11 | . | . | .
O=[N+]([O-])c1cc(S(=O)(=O)C(F)(F)F)ccc1Sc1nc2ccccc2[nH]1 | 4 | 58* | 68* | 24 | 60* | 48* | 51* | 59*
CC1CCCC(C)N1C(=O)c1cccc2c1-c1ccccc1/C2=N/O (stereo not given) | 0 | 26 | 50* | 14 | 42* | 39* | . | 44*
COc1ccccc1N1CCN(Cc2cc(Br)c(O)c3ncccc23)CC1 | -44 | -9 | 68* | -12 | 54* | 19 | . | 57*
CC1CCc2nc(NC(=O)Cc3cccs3)sc2C1 (stereo not given) | 20 | 29 | 49 | 48 | 39 | . | . | .
Cc1nn(-c2ccccc2)c(C)c1[N+](=O)[O-] | -6 | -19 | -4 | 9 | -8 | . | . | .
O=C1C2C(c3ccccc3)C=CC(c3ccccc3)C2C(=O)N1c1ccncc1 (stereo not given) | -9 | 14 | 53* | 19 | 41* | 36* | . | 49*
COc1ccc(C(=O)NNC(=S)NC(=O)c2cccc([N+](=O)[O-])c2)cc1 | . | 3 | 5 | 21 | -3 | . | . | .
O=C1c2ccccc2C(=O)c2c(O)c(O)cc(O)c21 | . | 38 | 77* | 45 | 47* | 29 | . | 70*
SMILES | NALP1 inh | TIM10 inh | tim23-1 inh | NLRP3 yeast inh | tim10-1 inh | tim10-1 conf | tim10 confirm | tim23-1 conf
COc1ccc(-c2cn3c(C)c(C(=O)N4CCN(c5ccccc5F)CC4)sc3n2)cc1 | 1 | 36 | 56* | 25 | 56* | 55* | . | 67*
CCN=c1sc(C(=O)NCCc2ccccc2)cc(=O)n1CC | 16* | 43* | 66* | 23 | 51* | 48* | 11 | 52*
COc1ccc2c(C)cc(SCC(=O)NC3CCCC3)nc2c1 | . | 12 | 28 | 48 | 6 | . | . | .
CC(=O)Cc1nsc(NC(=O)c2ccc(-c3ccc(Cl)cc3Cl)o2)n1 | 32 | 7 | 57* | 6 | 46* | 35* | . | 53*
COc1cc(/C=C(\C#N)C(=O)NCC2CCCO2)ccc1OC(=O)c1ccco1 (stereo not given) | . | 34 | 64* | 12 | 40* | 34* | . | 53*
Cc1ccc(S(=O)(=O)N2CCCC2CNC(=O)C(=O)NC2CCCC2)cc1 (stereo not given) | . | 3 | 10 | 15 | -1 | . | . | .
O=C(/C=C/c1ccc2c(c1)OCCCO2)c1ccccc1O | 61 | 60* | 50* | 29 | 53* | 46* | -8 | 35
O=C(/C=C/c1ccc(Cl)c(Cl)c1)n1cccn1 | 17 | 50* | 59* | -3 | 61* | 41* | -13 | 44*
C[C@@H]1C(c2cccc(Cl)c2)=NN(c2ccccc2)[C@H]1C(=O)N1CCOC1=O | . | -1 | 29 | . | 10 | . | . | .
Cc1n[nH]c(=O)c2c(NC(=O)CSc3nc4ccccc4c(=O)n3CCCO)oc(C)c12 | -7 | -3 | 6 | 4 | -15 | . | . | .
N#C/C(=C\c1cc(Br)ccc1F)C(=O)NC1CC1 | 9 | 51* | 90* | 15 | 77* | 60* | 80* | 91*
CC(C)(C)C(=O)O/N=C(\N)Cc1ccc(-c2csnn2)cc1 | 13 | 47* | 51* | 15 | 75* | 82* | 52* | 30
c1ccc(-c2cccc(-c3ccccn3)n2)nc1 | 51* | 38 | 58* | 47 | 60* | 43* | . | 57*
COC(=O)C1(Cc2cc(-c3ccc([N+](=O)[O-])cc3)no2)CCN(C(=O)OC(C)(C)C)CC1 | . | 14 | 38 | 21 | 26 | . | . | .
Cc1nc(-c2ccc(NC(=O)c3ccco3)cc2)cs1 | 5 | 43* | 68* | 44 | 51* | 22 | 50* | 67*
CC(C)(O)c1[nH]c2cc(F)ccc2c1C(C)(C)O | 4 | . | . | . | . | . | . | .
C[C@@H]1CCCCCCCCC(=O)OCCN1C(=O)OC(C)(C)C | . | 0 | 31 | 19 | 10 | . | . | .
